A selection: hits, their analogues and other compounds. The true share with any hit is near 2%.
FAS-TE inh = inhibitors of human fatty acid synthase thioesterase domain | P49327 | recombinant FAS-TE, OMFH fluorogenic substrate, fluorescence endpoint | inhibition, % at 15 µM | 360,000 compounds, 0.67% hits;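 active = compounds whose normalised, plate-corrected inhibition of enzyme fluorescence in the single-dose primary screen is 50% or more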
ADAM10 inh = inhibitors of human ADAM10. O14672. recombinant ADAM10, EDANS/DABCYL FRET peptide cleavage, 3 h. inhibition, % at 7 µM. 370,000 compounds, 0.62% hits. AID 720582;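 active = inhibition above a per-campaign cutoff equal to the mean of compounds falling between control-based bounds plus 3 SD, cut at about 20% in these data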
Target sequence (O14672 214-748 limits assumed): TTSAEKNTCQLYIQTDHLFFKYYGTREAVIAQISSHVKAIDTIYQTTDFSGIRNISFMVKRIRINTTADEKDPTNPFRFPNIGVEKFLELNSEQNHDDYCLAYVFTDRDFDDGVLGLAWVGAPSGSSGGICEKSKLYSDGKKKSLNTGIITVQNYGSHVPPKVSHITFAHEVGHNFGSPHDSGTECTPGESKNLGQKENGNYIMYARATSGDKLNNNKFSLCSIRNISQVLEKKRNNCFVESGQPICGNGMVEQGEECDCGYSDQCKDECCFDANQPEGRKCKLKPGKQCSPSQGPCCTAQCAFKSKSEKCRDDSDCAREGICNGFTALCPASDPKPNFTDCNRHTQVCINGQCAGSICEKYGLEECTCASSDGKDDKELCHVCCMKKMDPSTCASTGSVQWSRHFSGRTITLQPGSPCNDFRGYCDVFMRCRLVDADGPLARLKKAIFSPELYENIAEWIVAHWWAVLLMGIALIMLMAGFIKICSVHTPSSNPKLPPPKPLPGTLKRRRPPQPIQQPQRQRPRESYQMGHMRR
ADAM17 inh = ADAM17 inhibition, QFRET primary screen | AID 720648 | recombinant ADAM17, EDANS/DABCYL FRET peptide cleavage | inhibition, % at 6.95 µM | P78536 | 370,000 compounds, 0.83% hits;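 active = inhibition above the mean of compounds lying between control limits plus 3 SD, set per campaign, cut at about 8.5% in these data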
NPR2 activator = GC-B (human) receptor activation | P20594 | HEK293-GC-B cells, CNP EC30, cGMP TR-FRET; 0% at EC30 CNP, 100% saturating CNP | activation, % at 10 µM | 370,000 compounds, 0.11% hits | AID 1920062;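 active = activation at 10 µM reaching about 35% in either raw or pattern-adjusted values, limit read from the data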
NPR1 activator = GC-A (human) enzyme activation. AID 1671463. 370,000 compounds, 0.14% hits. activation, % at 10 µM. HEK293 GC-A cells, cGMP TR-FRET, EC30 ANP; 0% at EC30 ANP, 100% saturating ANP; in the data active = activation above about 40%
ADAM10 confirm = human ADAM10 inhibition, confirmation. shares compounds with ADAM10 inh. ADAM10 QFRET peptide cleavage, EDANS fluorescence. inhibition, % at 6.95 µM. 2,100 compounds, 1% hits. AID 743208;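 active = inhibition above about 20% chosen separately for each screening run, limit read from the data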
ADAM17 ctr = counter-screen for ADAM10 exosite inhibitors: inhibitors of human ADAM17; shares compounds with ADAM10 inh; ADAM17 QFRET peptide cleavage, EDANS fluorescence; inhibition, % at 6.95 µM; 2,100 compounds, 0.5% hits; AID 743214;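 active = mean triplicate inhibition above the solvent-only control wells' mean plus 3 SD, cut at about 12% in these data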
Numbers stand for hits; – = inactive; · = no result given.

SMILES	FAS-TE inh	ADAM10 inh	ADAM17 inh	NPR2 activator	NPR1 activator	ADAM10 confirm	ADAM17 ctr
COc1cc(OC)c(C2CC(=O)N3CN(c4ccccc4)CSC3=C2C#N)cc1OC (centres undefined)	–	24	–	–	–	–	–
COC(=O)C(Cc1cnc(Cl)s1)(C(=O)OC)c1ccc(C(F)(F)F)cc1[N+](=O)[O-]	–	19.9	–	–	–	–	–
O=C(COC(=O)c1c2c(nc3ccccc13)CCCC2)Nc1ccc2c(c1)OCO2	–	24	–	–	–	–	–
C=C(C)COc1ccc(-c2[nH]ncc2Oc2ccc(OC)cc2)c(O)c1	–	21.3	–	–	–	–	–
OC(c1ccccc1)(c1nc(-c2ccc(F)c(Cl)c2)cs1)C(F)(F)F (centres undefined)	–	22	–	–	–	–	–
O=C(NNC(=S)Nc1ccc(Cl)cc1Cl)c1ccncc1	–	20.8	–	–	–	–	–
CC1(Cc2ccccc2OC(F)(F)F)C(=O)Nc2ccc(S(=O)(=O)NC3CCCCC3)cc21 (centres undefined)	–	–	–	–	–	·	·
COc1cccc(NC(=O)COc2ccc(C)cc2)c1	–	–	–	–	–	·	·
COC(=O)[C@]12C[C@H](CC(=O)N3CCSCC3)C(=O)N(CCC3=CCCCC3)C1=C[C@H](C(C)C)O[C@@H]2C1CC1	·	–	–	–	–	·	·
COc1cccc(C(O)c2nc(-c3ccccc3C)cs2)c1 (centres undefined)	–	19.8	–	–	–	–	–
C[C@@H](c1ccccc1)N1C[C@H](COCc2ccccc2)Oc2cc(N3CC[C@H](O)C3)ccc2S1(=O)=O	–	21	–	–	–	–	–
Cc1ccc(-c2cc(C(=O)NN=Cc3ccc(N(C)C)cc3)[nH]n2)cc1C	·	–	–	–	–	·	·
O=C(Nc1ccccc1)Nc1c(-c2ccccc2)nc2ncccn12	·	–	–	–	–	·	·
CCOc1ccc(-c2[nH]ncc2Oc2ccccc2OCC)c(O)c1	–	26.2	–	–	–	–	–
Clc1cccc(CON/C=N/c2ncnc3sccc23)c1	–	21.2	–	–	–	–	–
CCOC(=O)[C@]12CCC=C1N(Cc1ccc(Cl)cc1Cl)C(=O)[C@H](CC(=O)NCc1ccc(OC)c(OC)c1)C2	–	20	–	–	–	–	–
N#CCC[C@@H]1CC[C@]2(CCCN(Cc3ccc(Cl)cc3)C2)O1	·	–	–	–	–	·	·
Clc1ccc([C@H]2OC[C@@]3(CNCC4CC4)CS[C@H](c4ccc(Cl)cc4)N23)cc1	·	–	–	–	–	·	·
CN(Cc1ccco1)S(=O)(=O)c1ccc2c(c1)CCN2C(=O)CC(C)(C)C	·	–	–	–	–	·	·
O=C(Nc1ccccc1C(F)(F)F)c1ccc(F)c(S(=O)(=O)N2CCOCC2)c1	–	22	–	–	–	–	–
COc1cc(NC(=O)c2csc(N)n2)cc(C(=O)Nc2cccc(C(F)(F)F)c2)c1	–	–	–	–	–	·	·
COc1ccc(-c2cn(-c3ccc(C)cc3C)c(=S)[nH]2)cc1OC	–	20	–	–	–	–	–
Cc1ccc2nc(-c3ccccc3O)c(Nc3ccc4c(c3)OCCO4)n2c1	–	–	–	–	–	·	·
COC(=O)C1CN(Cc2ccc(OC)cc2)CCS(=O)(=O)N1Cc1ccc(F)cc1 (centres undefined)	·	–	–	–	–	·	·
CC(C)Oc1ccc(NC(=O)c2ccncc2)cc1	–	78	–	–	–	–	–
Cc1ccccc1NC(=O)Nc1ccc2c(c1)C(=O)N(C)[C@H]1CC[C@H](CC(=O)NCC3CC3)O[C@@H]1CO2	·	–	–	–	–	·	·
CCOC(=O)CC[C@@]1(C(=O)OCC)C[C@@H](CC(=O)NCc2ccc(C)o2)C(=O)N2CCCC=C21	·	–	–	–	–	·	·

Screening results as filed in PubChem BioAssay.
